TRb SRC2 PPI: TRbeta-SRC2 interaction inhibition; Potency, µM (titrated, usually from 106 µM), without a hit: top-dose activity change, negative = inhibition, hits mostly inhibitors; TRbeta-SRC2 peptide binding, fluorescence polarization; receptor liganded with 1 µM T3; AID 1469; P10828; actives 0.065% (n = 280,000);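 further: plate controls were bound peptide for no effect and peptide without receptor for full effect; nearly all actives have a fitted effect of over 50% in size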
Target sequence (P10828 whole entry, looked up): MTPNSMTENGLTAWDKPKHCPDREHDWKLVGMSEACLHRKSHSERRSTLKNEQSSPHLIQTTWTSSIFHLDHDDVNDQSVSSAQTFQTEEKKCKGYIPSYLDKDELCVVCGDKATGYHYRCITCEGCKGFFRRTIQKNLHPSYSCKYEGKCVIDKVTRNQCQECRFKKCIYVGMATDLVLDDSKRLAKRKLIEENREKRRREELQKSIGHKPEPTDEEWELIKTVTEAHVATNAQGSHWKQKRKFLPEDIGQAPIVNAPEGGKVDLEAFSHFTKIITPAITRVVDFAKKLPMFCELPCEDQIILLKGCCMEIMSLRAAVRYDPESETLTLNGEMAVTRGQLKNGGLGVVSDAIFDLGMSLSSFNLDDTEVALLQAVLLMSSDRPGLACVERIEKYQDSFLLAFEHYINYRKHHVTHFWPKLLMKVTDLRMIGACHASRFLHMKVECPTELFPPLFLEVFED
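Quantitative HTS by FP: 0.6 uM TRb LBD, 20 nM labeled SRC2 20-mer, 1 uM T3, 5% DMSO; 5 hr ambient incubation; % activity per concentration and potencies from concentration series.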
Tau fluor counter: counter-screen for tau fibril formation inhibitors; tau K18 P301L Alexa594 fluorescence, heparin fibrillization; actives 0.93% (n = 280,000); Potency, µM (series often up to 57.7 µM), for the others: at the top dose activity change, negative = decrease; AID 1463; further: nearly all actives have a fitted effect of over 55% in size
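Human tau K18 P301L (15 uM unlabeled, 0.24 uM Alexa 594-labeled) in 100 mM sodium acetate pH 7 with 20 uM heparin, 6 hr at 37 C. ThT 30 uM added, 1 hr ambient; Alexa 594 FP and total fluorescence read at 555/632 nm.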
TR SRC2 fluor cs: alters Texas Red total fluorescence, flagging assay interference. Potency, µM (titrated, usually from 106 µM), for inactives: top-dose fluorescence change, negative = quenching. TRb/SRC2 Texas Red total fluorescence interference. AID 1479. actives 0.29% (n = 280,000); active means well fitted curve in either direction with a large enough effect; inconclusive means small, poorly fitted or top-dose-only effect
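Human TRβ ligand-binding domain (0.6 uM) and Texas Red SRC2 peptide (20 nM) in Tris buffer with 1 uM T3 and 5% DMSO were incubated with pinned compound for 5 hr at ambient temperature. Total fluorescence was computed as S + 2P (555/632 nm).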
Tau fibril ThT: tau fibrillization inhibition (ThT binding). P10636. AID 1460. recombinant tau K18 P301L (four-repeat tau fragment), heparin-induced fibrillization, ThT fluorescence. Potency, µM (series often up to 57.4 µM), for the others: top-dose activity, negative = inhibition, most hits filed as inhibitors. actives 2.1% (n = 270,000); further: nearly all actives have a fitted effect of over 55% in size
Target sequence (P10636 561-689 P618L limits assumed): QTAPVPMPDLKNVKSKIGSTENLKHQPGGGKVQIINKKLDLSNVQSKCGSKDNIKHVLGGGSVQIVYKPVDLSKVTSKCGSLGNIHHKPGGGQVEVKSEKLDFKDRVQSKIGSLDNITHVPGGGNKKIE
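Aggregation was driven by heparin (20 uM final) acting on recombinant tau […] bearing P301L in 100 mM sodium acetate pH 7; fibrils were detected with Thioflavin T.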
Tau FP inhib: blocks human tau fibril formation measured by polarization; Potency, µM (titrated, usually from 57.7 µM), without a hit: top-dose activity, negative = inhibition, hits mostly inhibitors; K18 P301L tau heparin fibrillization, Alexa594 FP, 6 h; AID 1468; actives 0.39% (n = 280,000); further: nearly all actives have a fitted effect of over 55% in size
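K18 P301L tau (15 uM unlabeled/0.24 uM Alexa 594-labeled, final) + compound + heparin 20 uM final; 100 mM NaOAc pH 7; 6 hr 37 C; ThT 30 uM final added, 1 hr RT; FP ex 555/em 632 nm.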
The depositor's hits bear a star; ? = inconclusive; · = not tested or not shown; [ ] = remark or other dose. A selection: hits, their analogues and other compounds. The true share with any hit is near 3%. Unless noted, the call rests on the fitted dose curve; in most records, active means well fitted curve in the direction sought with a large enough effect; inconclusive means small, poorly fitted or top-dose-only effect, or another doubt; inactive means no such curve, though single readings can be large; an effect the other way counts as inactive or inconclusive. Unless noted, on the % scale 0 is the no-effect control and ±100 the full control effect; potency means the concentration at half of the fitted maximal effect.

SMILES	TRb SRC2 PPI	Tau fluor counter	TR SRC2 fluor cs	Tau fibril ThT	Tau FP inhib
CC(C)NCC(O)Cn1c2c(c3ccccc31)CCc1c-2cnn1-c1ccccc1 (stereo not given)	-5.5%	?	-1.1%	15.8µM*	9.6%
CN(C)c1nc(-c2ccc([N+](=O)[O-])cc2)cs1	1.8%	?	-1.0%	12.6µM*	9.6%
Cc1ccc(CN(Cc2cc3cc4c(cc3[nH]c2=O)OCCO4)Cc2nnnn2Cc2ccco2)cc1	-6.0%	-28.5%	-1.1%	35.5µM*	?
CC(=C1C(=O)c2ccccc2C1=O)N1CCN(C/C=C/c2ccccc2)CC1	-21.5%	-29.0%	1.8%	22.4µM*	-2.5%
Cc1cccc(CSc2nc3c(c(-c4cccs4)c2C#N)CN(C)CC3)c1	-4.6%	25.1µM*[quencher]	-1.0%	15.8µM*	-4.1%
Cc1cc(NS(=O)(=O)c2ccc3nc(-c4ccccc4)[nH]c3c2)ccc1Br	6.0%	?	-0.9%	?	7.94µM*
CC(C)CN1C(=O)/C(=C(/C#N)C(=O)NC2CCCCC2)c2ccccc21	-3.8%	-13.2%	-0.2%	17.8µM*	?
Cc1cc2c(cc1S(=O)(=O)N(CCO)Cc1ccccc1)OCC(=O)N2	-8.8%	-14.0%	-2.2%	-7.4%	-6.5%
Cc1ccc2onc(CC(=O)N3CCN(c4cccc(Cl)c4)CC3)c2c1	-26.9%	-20.3%	25.1µM*[quencher]	?	-4.1%
COc1cccc([C@@H]2Oc3ccc(OC)cc3/C(=N/O[C@@H](C)CN3CCCCc4nc(C)c(C)cc43)[C@@H]2O)c1	3.0%[11.2 µM]	-19.1%[11.6 µM]	3.3%[11.2 µM]	-16.2%[11.5 µM]	-2.1%[11.6 µM]
COc1cccc(OC)c1OCC(O)CN1CCN(c2ccccc2)CC1 (stereo not given)	-12.2%	-9.6%	-2.7%	?	5.2%
Cc1ccc(/C=[N+](\[O-])c2ccc(N(C)C)cc2)c2nsnc12	35.5µM*	?	39.8µM*[fluorescent]	6.31µM*	31.6µM*
O=C(O)CCc1ccccc1OC(=O)c1ccccc1	-1.6%	6.2%	-3.4%	·	-0.8%
CCc1ccc(NS(=O)(=O)c2[nH]ncc2C(=O)OC)cc1	-0.5%	-9.5%	0.5%	-10.5%	-11.2%
CCCCCc1ccc(-c2ccc(Br)cc2)nc1	-0.9%	-6.1%	-1.1%	-9.9%	-0.3%
Nc1ccc2nc(-c3ccc(O)cc3)sc2c1	-15.3%[53 µM]	?	79.4µM*[quencher]	7.94µM*	3.4%
S=C(NCc1cccs1)Nc1cccc(Cl)c1	6.3%	-24.7%	1.2%	-3.0%	-3.6%
O=C1CCCC2=C1C(c1ccc(Cl)cc1)C1C(=O)c3ccccc3C1=N2 (stereo not given)	1.5%	22.4µM*[quencher]	-3.3%	15.8µM*	14.0%
Oc1[nH]c(=S)sc1C=C1N=c2ccccc2=N1	3.9%	-29.1%	-11.4%	14.1µM*	-1.0%
Cc1nc(S/C(=C/c2ccc(-c3ccc(Cl)cc3)o2)C(=O)O)n[nH]1	-4.1%	?	-7.6%	2µM*	5.9%
COc1cccc(NC(=O)c2ccc(NC(=O)C(C)(C)C)cc2)c1	-2.5%	5.6%	-2.5%	0.1%	7.2%
Oc1ccc(/C=N/n2c3ccccc3c3ccccc32)cc1	-7.3%	14.1µM*[quencher]	-1.2%	35.5µM*	?
CCN(CC)S(=O)(=O)c1cccc(N=NC2=C(O)CCCC2=O)c1	39.8µM*	-9.6%	?	-9.9%	-3.0%
CCc1nonc1NC(=O)c1oc2ccc(F)cc2c1C	5.3%	10.3%	1.0%	11.0%	-8.4%
COc1ccc(OC)c(NC(=O)COC(=O)Cc2ccc(-c3ccccc3)cc2)c1	4.5%	-29.2%	-0.9%	-14.0%	12.5%
SMILES	TRb SRC2 PPI	Tau fluor counter	TR SRC2 fluor cs	Tau fibril ThT	Tau FP inhib
CC(=O)C1=C(C)NC(SCC(=O)c2ccc(F)cc2)=C(C#N)C1c1ccco1 (stereo not given)	-2.7%	?	-7.1%	15.8µM*	-4.9%
COC(=O)CCC(=O)OC1(C)C(=O)C=C2C=C(C3CC3)N(c3ccc(OC)cc3)C=C2C1=O (stereo not given)	6.1%[11.2 µM]	-7.9%[11.6 µM]	-2.3%[11.2 µM]	?	-4.1%[11.6 µM]
CC(=O)c1ccc(NC(=O)c2ncn(-c3ccccc3)n2)cc1	-7.5%	-15.8%	-0.4%	?	-14.6%
CC1=C(C(=O)N2CCOCC2)C(c2cc(C)cs2)NC(=O)N1 (stereo not given)	20µM*	-4.2%	28.2µM*[fluorescent]	-15.1%	3.6%
O=C(O)c1ccc(NC2=C(N3CCOCC3)C(=O)c3ccccc3C2=O)cc1	5.2%	?	-2.0%	17.8µM*	?
Cc1nc(N2CCOCC2)c2c(C(=O)N(C)Cc3ccccc3)c(C)oc2n1	-12.7%	-9.4%	-2.7%	-4.2%	-6.8%
COc1ccccc1N=Cc1c(C)[nH]n(-c2ccc(C)cc2C)c1=O	3.9%	7.3%[2.34 µM]	2.8%	-17.2%	-2.5%[2.34 µM]
O=C(O)CN1C(=O)/C(=C/c2ccc(N3CCCCC3)o2)SC1=S	0.3%	-2.7%	16.0%	15.8µM*	?
CC1CCCN(C(=S)SCC(=O)c2cc(Br)cc(Br)c2O)C1 (stereo not given)	18.9%[53 µM]	?	10.0%[53 µM]	15.8µM*	?
O=C(/C=C/c1cccc([N+](=O)[O-])c1)n1cnc2ccccc21	11.2%	?	-1.1%	12.6µM*	?
O=C(Nc1ccc(O)c(-c2nc3ccccc3s2)c1)c1cccs1	-5.5%	-0.8%	-3.7%	5.4%	0.2%
Cc1sc2c(c1C)c(=O)n(Cc1ccccc1)c(=O)n2CC(=O)Nc1cccc(Cl)c1	1.6%	-24.4%	-46.9%	?	31.6µM*
Cc1ccc(NC(=S)NCc2ccccc2)cc1S(=O)(=O)N1CCCCC1	-1.1%	12.6µM*[quencher]	0.0%	5.2%	20µM*
CC[C@H](C)[C@H](NC(=O)[C@@H](NC(=O)CNC(=O)[C@@H](N)CC(C)C)[C@@H](C)O)C(=O)N1CCC[C@H]1C(=O)NCC(=O)O	4.7%	·	-0.1%	·	·
Cc1ccc(N2CC(NC(=O)C3CCCC3)CC2=O)cc1 (stereo not given)	-1.1%	-2.9%	-0.6%	-3.1%	-10.4%
O=C(CN1CCOCC1)N/N=C/c1cc2ccccc2nc1Cl	-5.0%	-5.9%	-8.1%	-16.8%	-8.9%
